High-throughput results: PubChem, The Scripps Research Institute Molecular Screening Center
FBW7 act: human FBW7 E3 ligase activation, primary screen; Q969H0; normalized activity (activation), % at 26.1 µM; 0.13% of 650,000 active; AlphaScreen FBW7–phospho-cyclin E peptide binding, activator screen; in the data active = normalized activity above about 1.9%;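 also: purified mutant Fbw7 with reduced substrate affinity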
Target sequence (Q969H0 whole entry, looked up): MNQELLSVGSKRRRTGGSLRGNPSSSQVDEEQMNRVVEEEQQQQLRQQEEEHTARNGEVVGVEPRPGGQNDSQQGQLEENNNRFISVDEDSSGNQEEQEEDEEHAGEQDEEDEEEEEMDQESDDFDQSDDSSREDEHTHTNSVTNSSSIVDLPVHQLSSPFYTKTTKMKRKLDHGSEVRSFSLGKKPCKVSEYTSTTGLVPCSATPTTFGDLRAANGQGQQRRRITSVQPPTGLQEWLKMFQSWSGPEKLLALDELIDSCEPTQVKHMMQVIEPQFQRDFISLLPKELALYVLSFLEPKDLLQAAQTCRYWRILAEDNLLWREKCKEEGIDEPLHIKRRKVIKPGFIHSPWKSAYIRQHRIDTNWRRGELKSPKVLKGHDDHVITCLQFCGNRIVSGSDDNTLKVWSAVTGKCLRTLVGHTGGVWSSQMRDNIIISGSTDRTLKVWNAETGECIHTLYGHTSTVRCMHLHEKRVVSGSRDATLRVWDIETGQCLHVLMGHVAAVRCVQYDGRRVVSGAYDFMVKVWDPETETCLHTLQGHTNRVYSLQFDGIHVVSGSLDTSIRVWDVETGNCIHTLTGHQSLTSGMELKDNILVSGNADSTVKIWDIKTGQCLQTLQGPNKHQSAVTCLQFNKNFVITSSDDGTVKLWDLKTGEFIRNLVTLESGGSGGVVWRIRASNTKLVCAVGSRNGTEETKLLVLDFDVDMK
TEAD-YAP inh: TEAD-YAP interaction inhibition; HEK-TIYL cells, TEAD-Gal4/YAP UAS-luciferase luminescence; inhibition, % at 9.12 µM; 1.4% of 640,000 active; in the data active = inhibition above about 32%
MITF primary: human MITF inhibition, primary screen. AlphaScreen MITF homodimerization, bead proximity signal. O75030. 0.91% of 650,000 active. inhibition, % at 2.6 µM. AID 1259374; in the data active = inhibition above about 50%
GPR151 activ: activates the human receptor GPR151 | PathHunter beta-arrestin GPR151 cells, luminescence | AID 1508602 | 1% of 650,000 active | activation, % at 11.2 µM; in the data active = activation above about 4.9%
MITF inh conf: confirmation of human MITF inhibitors | shares compounds with MITF primary | AlphaScreen MITF homodimerization, biotin/His-MITF beads | inhibition, % at 2.6 µM | 16% of 4,700 active;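 active = inhibition above a cutoff derived from the DMSO control wells, cut at about 28% in these data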;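 also: inhibitors lower the bead chemiluminescence by keeping MITF from dimerizing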
AlphaScreen DR: optically interferes with AlphaScreen signal in dose response. shares compounds with MITF primary. AlphaScreen optical interference counterscreen, cell-free. IC50, µM. 6% of 480 active; call rule not given here
AlphaScreen intf2: optically interferes with AlphaScreen signal | shares compounds with MITF primary | LysRS AlphaScreen counterscreen, signal interference, triplicate | inhibition, % at 2.6 µM | 7.6% of 4,700 active | AID 1259376;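 active = inhibition above a cutoff derived from the DMSO control wells, cut at about 30% in these data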
Hits are given with their value; n = inactive; x = no result given; ! = not active in a repeat. This is a sample that favours compounds with a hit; in the whole collection about 3.5% have one here.

SMILES | FBW7 act | TEAD-YAP inh | MITF primary | GPR151 activ | MITF inh conf | AlphaScreen intf2 | others
COc1ccc(-n2nc(C(=O)NCC(=O)Nc3ccc(OC)c(OC)c3)c3ccccc3c2=O)cc1 | n | n | n | n | x | x
CC(C)c1cccc(OCCOCCNCCN)c1 | n | n | 51 | n | n | n
COc1ccc(CCNC(=O)c2cnn3c(C)c(Cc4ccccc4Cl)c(C)nc23)cc1OC | n | n | n | n | x | x
CCN1CCN(CCCOc2ccccc2[N+](=O)[O-])CC1 | n | n | 74 | n | n | n
COc1ccc2c(c1)C(c1cccs1)=NNC(c1ccncc1)=N2 | n | n | n | n | x | x
O=C(O)c1cccc(S(=O)(=O)N2CCC(c3nc4ccc(Cl)cc4[nH]3)CC2)c1 | n | n | 69 | n | n | n
O=C(CCn1cnc2ccccc2c1=O)N1CCN(Cc2csc(-c3ccccc3)n2)CC1 | n | n | n | n | x | x
CCOC(=O)c1c(NC(=O)c2cccc(Br)c2)sc(C(=O)CC)c1C | n | n | n | n | x | x
O=C(O)c1ccc(-n2cccc2)cc1Cl | n | n | 79 | n | 75 | n | AlphaScreen DR=n
CC(=O)c1ccc(OCC(=O)NCCc2ccc(F)cc2)cc1 | n | n | n | n | x | x
C[C@H]1C(=O)N2CCN(C(=O)NC3CCCCC3)C[C@@H]2C(=O)N1C | n | n | 78 | n | 74 | n | AlphaScreen DR=n
CC1CCN(Cc2c(F)cccc2F)CC1 | n | n | 63 | n | n | n
CCN1CCN(Cc2coc3ccccc3c2=O)CC1 | n | n | 81.6 | n | 41.5 | n | AlphaScreen DR=n
O=c1[nH]cc(N=Cc2ccc([N+](=O)[O-])o2)c(=O)[nH]1 | n | n | 85 | n | 64 | n | AlphaScreen DR=n
Cc1cccc(CNCc2cc(NC(=O)c3ccccn3)cc(C(=O)N(C)C)c2)c1 | n | n | 69 | n | n | n
O=[N+]([O-])c1ccc(CN2CCN(c3ccc(Cl)cc3)CC2)o1 | n | n | 59 | n | n | n
O=C(Cn1c(=O)oc2ccccc21)N1CCC(Cn2cnc3ccccc32)CC1 | n | n | 53 | n | n | n
Cc1cccc(NC(=O)c2ccc(COc3ccccc3Br)cc2)n1 | n | n | 70 | n | n | n
Cc1nc2nc[nH]n2c(=O)c1NS(=O)(=O)c1ccc2c(c1)n(C)c(=O)n2C | n | n | 64 | n | n | n
COc1cccc(/C=N\NC(=O)c2n[nH]c3c2CCCC3)c1OC | n | n | n | n | x | x
O=S(=O)(NC1c2cccc3cccc(c23)C1NCc1ccco1)c1ccccc1 (stereo not given) | n | n | n | n | x | x
O=C(N/N=C/c1cccnc1)c1ccc(Br)o1 | n | n | n | n | x | x
Cc1ccc2nc(NS(=O)(=O)c3ccc(Cl)cc3)c(Nc3ccc(Cl)cc3)nc2c1 | n | n | n | n | x | x
C[C@H]1NC(=O)[C@H]2CN(C(=O)NC3CCCCC3)CCN2C1=O | n | n | 74.6 | n | 74.4 | n | AlphaScreen DR=n
Cc1ccc(-c2[nH]ncc2CN2CCN(C)CC2)cc1 | n | n | 69 | n | n | n
SMILES | FBW7 act | TEAD-YAP inh | MITF primary | GPR151 activ | MITF inh conf | AlphaScreen intf2 | others
OCCN(Cc1ccccc1)Cc1ccccc1Cl | n | n | n | n | x | x
CCc1ccc(/C(C)=N/NC(=O)c2ccc(Br)o2)cc1 | n | n | n | n | x | x
CCN1CCN(C(=O)c2sc3ncnc(N4CCN(c5ccccn5)CC4)c3c2C)CC1 | n | n | n | n | x | x
COc1ccc(C/C(C)=N/Nc2nc3ccccc3[nH]2)cc1 | n | n | 67 | n | n | 38
COc1c(O)cc(O)cc1O | n | n | 72 | n | 60 | n | AlphaScreen DR=n
Cc1cccc(CN(C)CCc2ccccn2)c1 | n | n | 69 | n | n | n
Cn1c(=O)c2c(ncn2CC(=O)N/N=C/c2ccccc2F)n(C)c1=O | n | n | n | n | x | x
COc1ccc(C(=O)CN2CCN(S(=O)(=O)c3ccc(C(C)C)cc3)CC2)cc1OC | n | n | n | n | x | x
CCCC(NC(=O)c1ccc(/C=C2/SC(=S)N(C)C2=O)cc1)C(=O)O (stereo not given) | n | n | n | n | x | x
